# Results reported in PubChem BioAssay (NCI).
# About 83,000 compounds went through this panel and 20% of them were active in at least one assay; those are over-represented in the sample as a whole.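 A percent growth of 40 corresponds to 60% growth inhibition; 0 means no net growth; -100 means all cells died. Active threshold: below 10.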 Values without a mark were called inactive. The source made the active and inactive calls.
# Assays:
# Test in all cases: NCI-60 one-dose screen, 48 h (100 = growth as untreated, 0 = no growth, -100 = all killed)
# SK-MEL-2 melanoma = settings: 10 µM unless noted
# EKVX NSCLC = settings: 10 µM unless noted
# SN12C renal = settings: 10 µM unless noted
# UO-31 renal = settings: 10 µM unless noted
# ACHN renal = settings: 10 µM unless noted
# A498 renal = settings: 10 µM unless noted
# CCRF-CEM leukemia = settings: 10 µM unless noted
# MOLT-4 leukemia = settings: 10 µM unless noted
# CAKI-1 renal = settings: 10 µM
# TK-10 renal = settings: 10 µM unless noted
SMILES,growth (SK-MEL-2 melanoma),growth (EKVX NSCLC),growth (SN12C renal),growth (UO-31 renal),growth (ACHN renal),growth (A498 renal),growth (CCRF-CEM leukemia),growth (MOLT-4 leukemia),growth (CAKI-1 renal),growth (TK-10 renal) [%]
O=C(NCCNc1nccc(-c2c(-c3cccc(O)c3)nc3sccn23)n1)c1cc(N2CCOCC2)cc(C(F)(F)F)c1,64.5%,88.6%,89.8%,87.5%,79.4%,92.8%,52.9%,68.6%,–,–
Nc1ncnc2c1c(-c1ccc(Oc3ccccc3)cc1)nn2C[C@H]1SSC[C@@H]1O,-46.5% (active),25.3%,54.5%,17.4%,33.4%,27.9%,-15.8% (active),-51.2% (active),–,–
O=c1c2ccccc2[nH]n1Cc1ccc2c(c1)OCO2,104%,105%,101%,92.7%,103%,90.3%,96.2%,97.4%,–,–
O=C(O)c1cccc2oc(-c3ccccc3O)nc12,71.2%,45%,57.5%,54.3%,57.9%,47.8%,31.3%,66.4%,–,–
COc1ccc(OCC(O)CN2CCN(c3ccc(Cl)cc3)CC2)cc1 (stereo not given),135%,97.4%,105%,76%,101%,82.8%,113%,107%,–,–
Cc1ccc(-c2cn3cc([N+](=O)[O-])ccc3n2)cc1,71.5%,67.4%,75.3%,57.2%,73.4%,57.6%,52.6%,57.6%,–,–
Fc1ccc(Nc2ncnc3ccc(-c4cn[nH]c4)cc23)cc1Cl,45.3%,22.4%,56.8%,45.6%,26.1%,7.79% (active),75.3%,56.7%,–,–
COc1ccc(CCNC=O)cc1OC,105%,105%,97.4%,82.3%,101%,102%,105%,100%,–,–
COc1ccc(-c2nn(-c3cccc(Cl)c3)cc2-c2cc(-c3ccc(Br)cc3)[nH]c(=O)c2C#N)cc1,122%,88.4%,67.9%,87.3%,91.8%,102%,75.4%,–,–,–
O=C(Nc1ccc(-n2ccc3c(NC(=O)c4ccccc4)nccc32)cc1)Nc1cccc(C(F)(F)F)c1,71.9%,65.5%,79.2%,78%,62.2%,80.7%,13.8%,35.9%,–,–
O=C(Nc1ccc(-n2ccc3c(NC(=O)c4ccccc4)nccc32)cc1)Nc1ccc(Cl)c(Cl)c1,-42.4% (active),39.5%,10.7%,-61.4% (active),2.67% (active),–,-34.6% (active),9.08% (active),-57.7% (active),–
O=C(Nc1ccc(-n2ccc3c(NC(=O)c4ccccc4)nccc32)cc1)c1ccc(Cl)c(C(F)(F)F)c1,53.4%,72.8%,47.9%,36.6%,37.1%,63.6%,-9.57% (active),–,–,–
CS(=O)(=O)Nc1cccc(-c2ccc3ncnc(Nc4ccc(F)c(Cl)c4)c3c2)c1,-4.95% (active),7.22% (active),44.2%,21.1%,22.3%,-25.7% (active),19.1%,0.953% (active),–,–
CN[C@@H](CCCNC(N)=NC/C=C(/C)CCC=C(C)C)C(=O)N(C)[C@@H](CCCNC(N)=NCC=C(C)C)C(=O)N[C@H](C)[C@H](OS(=O)(=O)O)c1ccc(OS(=O)(=O)O)c(COS(=O)(=O)O)c1,105%,113%,101%,97.6%,113%,87%,102%,96.9%,–,–
COc1ccc(C(=O)NC(=O)Nc2ccc3c(c2)NC(=O)/C3=C\c2[nH]c(C)c(CCC(=O)O)c2C)c(F)c1,-0.585% (active),73.1%,39.7%,55.6%,67%,-0.45% (active),12.2%,54.6%,–,–
CCN(CC)CCN1C(=O)c2c(c3c4ccccc4[nH]c3c3[nH]c4ccccc4c23)C1=O,101%,80.3%,79.1%,71.3%,62%,67.7%,78.8%,34.8%,–,–
O=c1c2ccccc2sc2c(NCCCNCCO)nc3ccccc3c12,-35.6% (active),55.6%,44.8%,28.9%,-7.87% (active),16.4%,-6.25% (active),-20.4% (active),–,–
COc1ccc(CNc2nc3ccccc3c3c(=O)c4ccccc4sc23)cc1OC,102%,84.3%,82.5%,85%,40.2%,64.2%,84.8%,86.6%,–,–
O=C1COc2ccccc2C(=O)N1CCCCNc1ccccc1,104%,106%,58.4%,12.2%,110%,–,1.06% (active),34.1%,107%,–
CC[C@H]1[C@@H]2C=C[C@@H]3[C@H]4C/C=C\C(=O)NCCC[C@@H]5NC(=O)/C(=C(O)/C=C/[C@@H]4C[C@@H]3[C@H]2C[C@H]1C)C5=O,46%,15.3%,-66.1% (active),-78.2% (active),-84.1% (active),-18.4% (active),-17% (active),–,–,–
c1ccc(-c2nc3sc(C(c4ccccc4)c4ccccc4)nn3c2-c2ccccc2)cc1,81.3%,89.8%,93.8%,90.8%,97.5%,87.6%,100%,107%,–,–
Nc1ncnc2c1c(-c1ccc(Oc3ccccc3)cc1)nn2C[C@@H]1SSC[C@H]1O,-14.4% (active),33.2%,23.3%,0.587% (active),11.6%,-5.51% (active),32.9%,–,–,–
OC[C@@H](O)C(O[C@@H]1O[C@H](CO)[C@H](O)[C@H](O)[C@H]1O)[C@H](O)[C@@H](O)CO (stereo not given in full),106%,95.4%,101%,75.5%,94.4%,111%,106%,106%,–,–
CCc1ccc(C2=C/C(=C/c3ccc(Cl)cc3)C(=O)N2CCc2ccc(S(N)(=O)=O)cc2)cc1,-12.5% (active),29.7%,29%,16.5%,14.9%,33.1%,15%,-1.62% (active),–,–
CCCCC(=O)Nc1nc2ccc(SCCC)cc2s1,50.1%,59.7%,50.1%,37.5%,75.1%,–,44%,29.8%,–,–
CC(C)[C@@H]1NC(=O)[C@]2(C)CSC(=N2)c2ccnc(c2)CNC(=O)C[C@@H](/C=C/CCS)OC1=O,-28.2% (active),31.4%,27.8%,12%,6.6% (active),-77% (active),16%,8.13% (active),–,–
O=c1[nH]ccc2nc(N3CCC(O)CC3)nc(Nc3cccc(C(F)(F)F)c3)c12,25.2%,83%,61.4%,–,67.6%,93.6%,13%,1.19% (active),38.6%,67.6
Cc1[nH]c2ccc(F)cc2c1CCNC(=O)C1CCN(C(=O)c2ccc(-c3ccccc3)cc2)CC1,71.6%,44.2%,64.1%,36.5%,52.6%,47.9%,54.1%,26.9%,–,–
